Measured values as given in PubChem BioAssay (NCI).
The panel holds about 83,000 compounds, 20% with a hit somewhere; the sample as a whole holds those more often.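 The test compound was applied at a single concentration to cells in 96-well plates for 48 hours, and percent growth was recorded.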 The source made the active and inactive calls. Rule for the calls: active = growth percent below 10; inactive = the rest.

Each compound was assayed on NCI/ADR-RES ovarian (assay: NCI-60 one-dose screen, 48 h (100 = growth as untreated, 0 = no growth, -100 = all killed)). Conditions: 10 µM unless noted.

Structure (SMILES)	growth
C=C1C(=O)O[C@@H]2C[C@@H](C)[C@H](OC)CC(=O)[C@](C)(OC(C)=O)C[C@H](OC(=O)/C(C)=C\C)[C@@H]12	100% (inactive)
O=C1[C@H]2Cc3c([nH]c4ccccc34)[C@@H](c3ccc(Cl)cc3)N2C(=O)CN1C1CCN(Cc2c(Cl)cccc2Cl)CC1	81.5% (inactive)
COc1ccc(Cn2cc3c(c2-c2ccccc2)CCCc2cnoc2-3)cc1	29.8% (inactive)
COc1ccc(-c2oc3cc(O)cc(O)c3c(=O)c2OC)cc1O	15.4% (inactive)
N/C(=N\OC(=O)CSc1nc2ccccc2s1)c1ccc2ccccc2c1	104% (inactive)
CCOC(=O)C1=C(C)Nc2nc3ccccc3n2C1c1ccccc1 (stereo not drawn)	92% (inactive)
CS(=O)(=O)c1ccc(-c2nn(-c3ccccc3)cc2/C=N/NC(=O)c2ccncc2)cc1	94.7% (inactive)
Cc1cc(O)c2c(c1)C(=O)C(c1c(C)cc3c(c1O)C(=O)C=CC3=O)=CC2=O	100% (inactive)
N#Cc1c(NC(=O)c2ccccc2C(F)(F)F)sc2c1CCC(=O)C2	4.69% (active)
CCOC(=O)C1=C(C)N=C2Sc3ccccc3N2C1c1ccccc1 (stereo not drawn)	82.3% (inactive)
CN(C)c1ncc(/C=C2\SC(=S)N(Cc3ccccc3Cl)C2=O)s1	90.8% (inactive)
CCN1C(=O)N(CC)C2SC(N/N=C/c3ccc(OC)cc3)=NC21 (stereo not drawn)	2.95% (active)
O=C1[C@@H]2Cc3c([nH]c4ccccc34)[C@H](c3c(Cl)cccc3Cl)N2C(=O)CN1C1CCN(Cc2c(F)cccc2F)CC1	85.3% (inactive)
